# Screening data as filed in PubChem BioAssay.
# Pf growth 48h: P. falciparum growth inhibition at 48 hours (one generation); P. falciparum luciferase growth in erythrocytes, 48 h; Potency, µM (highest dose often 28.7 µM), most hits filed as inhibitors; 310,000 tested, 5.9% active; AID 504832
#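 First compound was added to culture medium, then infected red cells at 0.1% parasitemia and 2% hematocrit (final). After incubation at 37 C under 5% CO2, luciferase detection reagent was dispensed and light output recorded.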
# Shiga toxin inh: blocks Shiga toxin action in Vero cells | Vero cells, Shiga toxin protein synthesis inhibition reporter | inhibition, % at 38.7 µM | 290,000 tested, 9.2% active; in the data active = inhibition mostly above about 28%, no sharp cut-off; inactive = mostly below about 43%
# NS1 function inh: inhibitors of influenza NS1 protein function. Potency, µM (series often up to 46.1 µM). 270,000 tested, 0.4% active. AID 2326; calls by dose curve; note: actives are rising curves; nearly all actives have a fitted effect of over 50% in size
#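 S. cerevisiae expressing influenza A NS1, grown in glucose, washed, then diluted 1:100 into pH 6.0 -URA galactose medium with 23 nl compound. Growth recovery read as OD600; NS1-free strain serves as control.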
# CHX counter: counter-screen for Shiga toxin inhibitors: cycloheximide protein synthesis inhibition; max response, %; AID 2314; cell reporter, cycloheximide protein synthesis inhibition counterscreen; 300,000 tested, 12% active; in the data active = max response mostly above about 13%, no sharp cut-off; inactive = mostly below about 14%; note: read at 38.3 µM for the half of the compounds with a filed dose
# Pf growth 96h: inhibits malaria parasite growth, 96 h; P. falciparum luciferase reporter growth, 96 h; Potency, µM (highest dose often 28.7 µM), most hits filed as inhibitors; 320,000 tested, 6.9% active; AID 504834
#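 Compounds incubated with erythrocytes infected by luciferase-expressing P. falciparum (2% hematocrit, 0.05% parasitemia final) for 96 hours, 37 C in 5% CO2. Growth inhibition scored as decreased luciferase luminescence.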
# SARS PLpro yeast: SARS-CoV PLP inhibition in yeast; S. cerevisiae expressing SARS-CoV PLpro, growth rescue; Potency, µM (doses to about 32.9 µM), usual class: activators; 330,000 tested, 0.19% active; AID 485353; calls by dose curve; note: nearly all actives have a fitted effect of over 55% in size
# A number is an active result; n = inactive; u = inconclusive; x = not tested or not shown; [ ] = remark or other dose. Hits are enriched below; roughly 21% of the tested compounds scored in any of these assays. Unless noted, calls come from the whole dose curve; as a rule, active = well fitted inhibition curve with a large enough effect; inconclusive = small, poorly fitted or top-dose-only effect, or another doubt; inactive = no such curve, though single readings can be large or run the other way.
SMILES,Pf growth 48h,Shiga toxin inh,NS1 function inh,CHX counter,Pf growth 96h,SARS PLpro yeast
Nc1nc(NCc2ccco2)nc(Nc2ccccc2)c1[N+](=O)[O-],n,n,n,n,n,n
CC[C@]12c3[nH]c4ccccc4c3CCN1C(=O)C(CC(=O)NCCCn1ccnc1)C[C@@H]2C(=O)N1CCN(C(=O)C2CC2)CC1 (stereo partly drawn),x,x,x,x,x,n
Cc1ccc(C(=O)NCC(=O)OC(C)C(=O)NC2CCCCC2C)cc1C (stereo not drawn),u,x,x,x,u,n
CCS(=O)(=O)c1cc([N+](=O)[O-])c(Sc2ccccc2NC(C)=O)s1,n,n,n,14,n,n
COCCNc1nc(-c2cc(C)c(C)cc2C)cs1,u,73,n,20,u,n
NC(=O)CCn1c2ccccc2c2ccccc21,n,n,n,n,n,n
O=C(c1ccccc1)c1ccc2nc(-c3ccco3)c(-c3ccco3)nc2c1,n,56,n,36,n,n
COc1ccc(CNCC(=O)Nc2cc(OC)cc(OC)c2)cc1,u,n,n,n,n,n
CCCN1Cc2cccc(C(=O)Nc3ccc(CN4CCCC4)cc3)c2C1=O,9.3µM,n,n,n,x,n
COc1ccc(-c2nc(CCl)cs2)cc1OC,n,45,x,29,u,n
Cc1ccc(CCNC(=O)CNC(=S)N(Cc2ccccc2)Cc2cccnc2)cc1,u,n,x,n,n,n
CC(=O)Nc1ccc(NC(=O)/C=C/c2cccc(C(F)(F)F)c2)cc1,n,n,n,n,n,n
O=C(CNS(=O)(=O)c1ccccc1)OCC(=O)c1ccc(OC(=O)c2ccccc2)cc1,n,32,n,15,n,n
Cc1ccc(/C=C(\C#N)C(=O)NC(C)c2ccccc2)o1 (stereo not drawn),n,n,n,n,u,n
CCOC(=O)Cc1nc(-c2ccc(Cl)cc2)n[nH]1,n,n,n,26,n,n
O=C(N/N=C/c1ccc(Cl)cc1)c1ccc2c(c1)OCO2,n,90.3,n,51.3,n,n
CCn1c(NC(=O)/C=C/c2ccc(F)cc2)nc2ccccc21,11.7µM,n,n,n,u,n
COC(=O)c1ccc(NS(=O)(=O)c2cc3c4c(c2)CCN4C(=O)CC3)cc1,n,x,x,x,n,n
CCOc1ccccc1NS(=O)(=O)c1ccc2c(c1)NC(=O)CCS2,n,n,n,n,u,n
CCCOC(=O)c1ccc(NC(=O)C2C3CCC(C3)C2C(=O)O)cc1 (stereo not drawn),n,20,n,47,n,n
Nc1ccccc1NC(=O)c1ccc(CNC(=O)OCc2cccnc2)cc1,x,n,x,n,x,x
C=CCNc1nc(-c2c(C)nc3sccn23)cs1,n,50,n,25,n,n
COc1ccc(O)c(-c2[nH]ncc2C(=O)c2ccccc2)c1,n,n,n,n,n,n
Cc1ccc(C)c(N2N=C(C(=O)NCCN3C(=O)S/C(=C\c4cccnc4)C3=O)CCC2=O)c1,n,x,x,x,n,n
COc1ccc(S(=O)(=O)N2CCC(C(=O)NCc3ccco3)CC2)cc1,3.3µM,n,n,n,u,n
SMILES,Pf growth 48h,Shiga toxin inh,NS1 function inh,CHX counter,Pf growth 96h,SARS PLpro yeast
Cc1cccc(Nc2nc(N)nc(CN3CCN(Cc4ccc5c(c4)OCO5)CC3)n2)c1,u,n,n,n,13µM,n
CC1CCCC(C)N1/N=C/c1ccc([N+](=O)[O-])cc1 (stereo not drawn),n,54,n,43,n,n
N#CC(c1ccccc1)N(CCCCl)C(=O)c1ccccc1 (stereo not drawn),n,n,n,n,u,n
Cc1cccc(C(=O)NNC2=CC(=O)CC(C)(C)C2)c1O,n,65,n,16,n,n
Cc1ccc(S(=O)(=O)N2CCCCC2)cc1C(=O)c1nccn1C,x,n,n,n,u,n
CCOC(=O)c1c(-c2ccc(C)o2)csc1NC(=O)CSc1ncn[nH]1,x,n,n,n,15µM,n
COc1ccc(-n2c(N)c(C(=O)Nc3c(C)n(C)n(-c4ccccc4)c3=O)c3nc4ccccc4nc32)cc1,4.7µM,n,n,n,1.7µM,n
Cc1occc1C(=O)NNC(=O)c1ccccc1[N+](=O)[O-],n,n,n,n,n,n
Cc1ccc(C(=O)NCCc2c[nH]c3ccccc23)s1,n,85.4,n,51.7,n,n
COC(=O)[C@@H]1CCCN1C(=O)CCc1nnc(CCc2c[nH]c3ccccc23)o1,u,48.1,n,47.5,n,n
CCOc1ccc(OCCCC(=O)N2CCN(S(=O)(=O)c3ccc(Cl)cc3)CC2)cc1,n,x,x,x,n,n
CCOc1ncccc1C(=O)Nc1ccc(C(=O)Nc2ccc(OC)cc2)cc1,u,x,x,x,n,n
CCOc1ccc(N2C(=O)CC(SC(=NC)Nc3ccc(F)cc3)C2=O)cc1 (stereo not drawn),u,n,n,n,9.3µM,n
CCC(C)NCC(O)(c1ccc(Cl)cc1)c1ccc(Cl)cc1 (stereo not drawn),u,n,x,n,2.9µM,n
O=C(CSc1nnc(-c2csc3c2CCCC3)o1)Nc1ccccc1,x,55.1,n,58.4,n,n
CCOc1ccc(NC(=O)N2CCC(c3ccc(C)cc3)C2)cc1 (stereo not drawn),n,n,n,18.0,n,n
COc1ccc(OC)c(NC(=O)CSc2nc3ccccc3cc2Cc2ccccc2)c1,u,n,n,n,6.6µM,n
CC(=O)Nc1ccccc1NC(=O)C/C(C)=N/NC(=O)c1ccccn1,n,61.5,n,38.3,u,n
COc1ccc(NC(=O)CSc2nnc(-c3ccncc3)n2CC2CCCO2)c(OC)c1 (stereo not drawn),n,n,n,n,x,n
COc1ccc(-c2cc(=O)c3cc(F)ccc3[nH]2)cc1,u,n,n,n,u,n
CCOc1ccc(-c2[nH]ncc2Oc2cccc(OC)c2)c(O)c1,u,n,n,n,u,n
COc1ccc(-c2ccnc(-c3ccncc3)n2)cc1,n,n,n,n,u,n
Cc1ccc(C(=O)Nc2ccc(C(=O)N/N=C/c3c[nH]c4ccccc34)cc2)cc1,n,n,n,n,n,n
CCN1CCN(C(CNS(=O)(=O)c2ccc(Br)cc2)c2cccnc2)CC1 (stereo not drawn),n,n,n,n,u,n
O=C1N=C(N2CCN(c3ccccc3)CC2)S/C1=C\c1cn[nH]c1-c1ccccc1,u,n,n,n,4.15µM,n
Cc1ccc(C(=O)N/N=C\c2c(C)nn(-c3ccccc3)c2Cl)cn1,n,n,n,n,u,n
COC(=O)c1ccc2c(CCO)c[nH]c2c1,n,37,n,25,n,n
Cc1ccc(CNC(=O)C2CCC(=O)N(CCc3ccc(Cl)cc3)C2)s1 (stereo not drawn),n,n,n,n,u,n
CCN1CC(CCN2CCOCC2)C(c2ccccc2)(c2ccccc2)C1=O (stereo not drawn),u,x,x,x,n,x
Cc1cccc(NS(=O)(=O)c2cc(OCC(N)=O)c(C)cc2Cl)c1,n,n,n,n,n,u
